Assay outcomes: PubChem, The Scripps Research Institute Molecular Screening Center
ADAM10 inh = inhibitors of human ADAM10; inhibition, % at 7 µM; O14672; 0.62% of 370,000 active; recombinant ADAM10, EDANS/DABCYL FRET peptide cleavage, 3 h;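 active means inhibition above a per-campaign cutoff equal to the mean of compounds falling between control-based bounds plus 3 SD, cut at about 20% in these data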;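 further: 0% = DMSO wells while the 100% control is not disclosed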
PLCb3 inh = PLC-beta3 (human) inhibition, primary screen | Q01970 | Purified PLC-beta3, fluorogenic substrate, fluorescence | inhibition, % at 12.2 µM | 0.18% of 370,000 active; in the data active means inhibition above about 11%;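 further: 0% = median of compound wells on plate and 100% = full blocker control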
Target sequence (Q01970 whole entry, looked up): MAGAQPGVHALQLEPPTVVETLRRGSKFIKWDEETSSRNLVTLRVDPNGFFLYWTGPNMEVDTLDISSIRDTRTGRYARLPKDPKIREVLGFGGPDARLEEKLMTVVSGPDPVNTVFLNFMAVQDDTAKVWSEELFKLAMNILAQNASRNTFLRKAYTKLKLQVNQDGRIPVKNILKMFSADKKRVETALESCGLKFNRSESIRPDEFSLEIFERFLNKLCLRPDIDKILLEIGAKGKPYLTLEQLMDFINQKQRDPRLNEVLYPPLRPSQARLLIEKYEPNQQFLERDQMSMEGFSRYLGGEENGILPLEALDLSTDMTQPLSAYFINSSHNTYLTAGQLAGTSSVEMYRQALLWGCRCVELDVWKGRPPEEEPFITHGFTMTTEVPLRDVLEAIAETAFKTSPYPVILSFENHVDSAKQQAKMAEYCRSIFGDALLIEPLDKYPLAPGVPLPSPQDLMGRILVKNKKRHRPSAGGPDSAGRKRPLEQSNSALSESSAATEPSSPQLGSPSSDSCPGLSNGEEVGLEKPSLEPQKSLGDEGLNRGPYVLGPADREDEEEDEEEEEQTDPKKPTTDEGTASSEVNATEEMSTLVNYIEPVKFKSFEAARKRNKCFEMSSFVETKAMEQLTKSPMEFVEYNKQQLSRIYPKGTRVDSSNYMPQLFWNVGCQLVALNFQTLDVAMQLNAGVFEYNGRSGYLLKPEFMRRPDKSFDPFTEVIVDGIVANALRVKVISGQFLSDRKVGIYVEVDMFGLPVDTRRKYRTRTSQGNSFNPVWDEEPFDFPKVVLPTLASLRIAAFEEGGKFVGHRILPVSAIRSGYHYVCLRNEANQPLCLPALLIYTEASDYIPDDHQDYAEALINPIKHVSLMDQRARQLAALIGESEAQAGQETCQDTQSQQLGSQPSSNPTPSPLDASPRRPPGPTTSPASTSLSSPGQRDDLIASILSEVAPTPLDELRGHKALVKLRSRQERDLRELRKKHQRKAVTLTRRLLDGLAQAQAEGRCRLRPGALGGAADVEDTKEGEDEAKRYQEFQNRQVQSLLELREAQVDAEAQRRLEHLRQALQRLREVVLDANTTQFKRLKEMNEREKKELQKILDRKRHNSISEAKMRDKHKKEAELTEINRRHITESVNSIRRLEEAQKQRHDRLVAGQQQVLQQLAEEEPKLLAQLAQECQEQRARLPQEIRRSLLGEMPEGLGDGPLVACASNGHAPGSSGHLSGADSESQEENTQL
PLCg1 inh = PLC-gamma1 (human) inhibition, primary screen; P19174; AID 720700; inhibition, % at 12.2 µM; purified PLC-gamma1, fluorogenic substrate, fluorescence; 0.84% of 370,000 active; in the data active means inhibition above about 9.5%
ADAM17 inh = inhibits human ADAM17; AID 720648; 0.83% of 370,000 active; P78536; inhibition, % at 6.95 µM; recombinant ADAM17, EDANS/DABCYL FRET peptide cleavage;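 active means inhibition above the mean of compounds lying between control limits plus 3 SD, set per campaign, cut at about 8.5% in these data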;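 further: 0% = DMSO-only wells as the low control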
KLK7 zymogen act = activators of human kallikrein-7 zymogen | purified proKLK7, EDANS-DABCYL substrate fluorescence; 100% is mature enzyme control, 0% vehicle | AID 652039 | activation, % at 7 µM | P49862 | 0.9% of 370,000 active;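 active means activation above the mean of all tested compounds plus 3 SD, computed per campaign excluding outliers beyond control limits, cut at about 13% in these data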
ADAM10 confirm = confirmation of inhibitors of human ADAM10 | AID 743208 | inhibition, % at 6.95 µM | 1% of 2,100 active | shares compounds with ADAM10 inh | ADAM10 QFRET peptide cleavage, EDANS fluorescence;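 active means inhibition above about 20% chosen separately for each screening run, limit read from the data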;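 further: 0% = DMSO wells and 100% = marimastat wells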
ADAM17 ctr = inhibits human ADAM17 in ADAM10 exosite counter-screen. shares compounds with ADAM10 inh. ADAM17 QFRET peptide cleavage, EDANS fluorescence. inhibition, % at 6.95 µM. 0.5% of 2,100 active. AID 743214;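 active means mean triplicate inhibition above the solvent-only control wells' mean plus 3 SD, cut at about 12% in these data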;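 further: 0% = DMSO wells and 100% = marimastat wells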
ADAM10 ctr = inhibits human ADAM10 in ADAM17 exosite counter-screen. shares compounds with ADAM17 inh. recombinant ADAM10, EDANS/DABCYL FRET peptide cleavage, 3 h. inhibition, % at 6.95 µM. 47% of 2,900 active. AID 743256;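 active means mean inhibition over the triplicate runs exceeds the activity threshold set in the earlier primary screen, cut at about 20% in these data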;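 further: 0% = DMSO wells and 100% = marimastat wells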
ADAM17 confirm = human ADAM17 inhibition, confirmation. 65% of 2,900 active. inhibition, % at 6.95 µM. recombinant ADAM17, EDANS/DABCYL QFRET peptide cleavage. shares compounds with ADAM17 inh;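 active means mean inhibition across replicates above the hit cutoff set in the primary screen, cut at about 8.5% in these data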;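 further: 0% = DMSO wells and 100% = marimastat wells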
Numbers without * were called inactive; . = no result shown. Sampled rows, rich in hits. Any-hit rate of the full collection: about 2.9%.

SMILES	ADAM10 inh	PLCb3 inh	PLCg1 inh	ADAM17 inh	KLK7 zymogen act	ADAM10 confirm	ADAM17 ctr	ADAM10 ctr	ADAM17 confirm
Cc1c(CC(=O)NCCC(C)C)c(=O)oc2cc3c(cc12)CCC(C)(C)O3	-185	-23	-13	-72	-4	.	.	.	.
C/C(CCc1ccc2c(c1)OCO2)=N\N=C1\NC(=O)CC(C(=O)Nc2ccccc2)S1 (stereo not given)	-2	-27	-19	-3	0	.	.	.	.
O=C1C(c2ccccc2)NC(=S)N1C1CCCCC1 (stereo not given)	10	-4	-1	6	1	.	.	.	.
CCN(c1ccccc1)S(=O)(=O)c1cccc(C(=O)NCc2cccnc2)c1	4	-1	-1	-4	-1	.	.	.	.
Cc1ccc(C(O)c2ncc(-c3cccc(C(F)(F)F)c3)[nH]2)c(C)c1 (stereo not given)	5	7	3	5	0	.	.	.	.
CCCCCCn1c(=O)n2n(c1=O)[C@@H]1CN(S(=O)(=O)c3ccc(C)cc3)C[C@]1(O)[C@@H](OC(=O)NCc1ccccc1)C2	22*	3	0	9.9*	-1	4	1	33*	16*
OCCN1CN(c2ccccc2)C(=S)N(c2ccccc2)C1	-10	3	3	-6	0	.	.	.	.
COc1ccc(N(C(=O)c2snc(C(N)=O)c2N)C(C(=O)NC2CCCC2)c2ccco2)cc1 (stereo not given)	-7	-24	-10	-2	0	.	.	.	.
OC(c1ccccc1)(c1nc(-c2ccccc2)cs1)C(F)(F)F (stereo not given)	23*	4	3	8.8*	0	8	2	33*	17*
CC1=Nc2cc(C(=O)NCCCOC(C)C)ccc2Sc2ccccc21	2	-10	0	-3	0	.	.	.	.
CCN(CC)CCNC(=O)c1c(O)c2cccc3c2n(c1=O)CCC3	-39	-5	-2	-11	0	.	.	.	.
O=C(CSC1CC(=O)N(CC(c2ccccc2)c2ccccc2)C1=O)Nc1ccc(Cl)cc1 (stereo not given)	25*	0	2	16*	0	9	3	32*	20*
Cc1ccc(Cn2nnc3c2-c2ccccc2S(=O)(=O)N(C)C3)cc1	3	1	1	-2	1	.	.	.	.
Cc1cc(C)nc(SCC(CSc2nc(C)cc(C)n2)C(=O)O)n1	-4	3	3	-3	1	.	.	.	.
CCN(CC)S(=O)(=O)c1cccc(C(=O)Oc2cccc(NC(=O)c3cccs3)c2)c1	27*	6	3	9.3*	0	8	3	22*	13*
CC1CCCN(C(=O)COC(=O)COc2ccc(C#N)cc2)C1 (stereo not given)	-11	-8	2	-2	1	.	.	.	.
CC(C)(C)NC(=O)C(c1ccc(-c2ccccc2)cc1)N(C[C@H]1CC[C@@H]([C@@H]2CC[C@H](CO)O2)O1)C(=O)c1ccc(C(C)(C)C)cc1 (stereo not given in full)	20*	3	2	12*	0	4	1	37*	19*
CCOC(=O)[C@@]12CN(C(=O)OC(C)(C)C)CC=C1N(Cc1ccc(OC)cc1)C(=O)[C@H]2CC(=O)NCCCCc1ccccc1	22*	3	1	8.7*	1	6	2	19	10*
N/C(=N\N=C\c1ccc(O)c(O)c1)c1nonc1N	-36	-33	-21	-15	2	.	.	.	.
CCOc1ccc(S(=O)(=O)NC2CCCCC2C)cc1 (stereo not given)	-10	-6	-3	0	0	.	.	.	.
C=CCC[C@@H](Cc1ccc(F)cc1)C(=O)OC[C@@H](Cc1c[nH]c2ccccc12)NC(=O)[C@@H](CC=C)CC(=O)NCCO	28*	6	4	17*	1	3	0	29*	15*
OC(c1ccccc1)(c1nc(-c2ccc3c(c2)OCO3)cs1)C(F)(F)F (stereo not given)	23*	5	1	9.2*	0	13	4	25*	14*
COc1cccc(CN(C(=O)Cc2c[nH]c3ccccc23)C(C(=O)NC2CCCCC2)c2ccc(C)o2)c1 (stereo not given)	22*	-2	-2	11*	0	10	3	33*	16*
Cc1cc(Cl)ccc1NC(=S)NCCc1ccc(Cl)cc1	25*	-3	7	9.8*	1	3	1	17	8
CC1Cc2ccccc2N1S(=O)(=O)c1cccc(C(=O)NC2CC2)c1 (stereo not given)	4	3	1	1	0	.	.	.	.
SMILES	ADAM10 inh	PLCb3 inh	PLCg1 inh	ADAM17 inh	KLK7 zymogen act	ADAM10 confirm	ADAM17 ctr	ADAM10 ctr	ADAM17 confirm
Cc1cccc(OCCSCc2nc3ccccc3[nH]2)c1	3	-4	-3	-3	0	.	.	.	.
OC(c1cc(F)cc(Cl)c1)c1ncc(-c2ccc(Cl)cc2)[nH]1 (stereo not given)	29*	4	5	17*	0	5	0	21*	11*
O=C(NCc1cccnc1)c1ccccc1-c1ccccc1	-11	-1	-4	-8	0	.	.	.	.
CCCC1S/C(=N/N=C/c2cccs2)NC1=O (stereo not given)	4	6	3	2	0	.	.	.	.
Cc1cc(C)c(NC(=O)COC(=O)c2cccc3c2C(=O)c2ccccc2C3=O)c(C)c1	4	3	4	-1	0	.	.	.	.
C[C@H](NC(=O)c1nc[nH]c1C(=O)NCc1ccc(CNC(=O)OC(C)(C)C)cc1)c1ccccc1	54*	3	8	25*	0	3	1	29*	16*
CCOC(=O)c1ccc(N/C(=N\S(=O)(=O)c2ccc(F)cc2F)c2ccccc2)cc1	30*	4	3	12*	1	3	1	27*	18*
CCC(C(=O)N1CCCC1)n1nc(C)c2c(C)n(-c3ccccc3)nc2c1=O (stereo not given)	-1	-5	-2	1	0	.	.	.	.
C=CCC[C@H](Cc1ccc(F)cc1)C(=O)OC[C@H](Cc1c[nH]c2ccccc12)NC(=O)[C@H](CC=C)CC(=O)NCCO	24*	2	7	9.4*	0	4	1	43*	22*
